These results are taken from PubChem BioAssay (NCATS).

Results filed as inconclusive are left out. A number with no mark means an inactive call. Activity calls are given as the source filed them. The call rests on the fitted dose curve; in most records, active means well fitted curve in the direction sought with a large enough effect; inconclusive means small, poorly fitted or top-dose-only effect, or another doubt; inactive means no such curve, though single readings can be large; an effect the other way counts as inactive or inconclusive.

Test [1] is described as follows: Quantitative High-Throughput drug screen in 47 multiple myeloma cell lines against the NCATS MIPE library collection: Karpas620_DSMZ cell viability assay (AID 1918959). Further: nearly all actives have a fitted effect of over 30% in size. Further: potency means the concentration at half of the fitted maximal effect. Put shortly:
(§1)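 Luminescent ATP measurement with CellTiter-Glo gives viability, scaled between DMSO-only wells (100%) and media-only wells (0%). Cells, 500 per well, faced library compounds for 48 hours at 37C.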

Test [2] can be described thus: Quantitative High-Throughput drug screen in 47 multiple myeloma cell lines against the NCATS MIPE library collection: KMM1_JCRB cell viability assay (AID 1918960). Further: nearly all actives have a fitted effect of over 30% in size. Further: potency means the concentration at half of the fitted maximal effect. Put shortly: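 Myeloma cells at 500 per well in 1536-well format treated with MIPE 4.0 library by pin transfer for 48 h at 37C, 5% CO2. Viability from ATP luminescence (CellTiter-Glo), normalized to DMSO (100%) and media-only (0%) wells.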

The nature of test [3]: Quantitative High-Throughput drug screen in 47 multiple myeloma cell lines against the NCATS MIPE library collection: JIM3_ECACC cell viability assay (AID 1918963; further: nearly all actives have a fitted effect of over 35% in size; further: potency means the concentration at half of the fitted maximal effect). Put shortly:
as §1

Test [4] can be described thus: Quantitative High-Throughput drug screen in 47 multiple myeloma cell lines against the NCATS MIPE library collection: JIM1_ECACC cell viability assay (AID 1918964; further: potency means the concentration at half of the fitted maximal effect). A digest of the protocol: (§2)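 Relative luminescence from CellTiter-Glo served as the viability signal, referenced to DMSO-treated (100%) and cell-free medium (0%) controls. Treatment lasted 48 hours at 37C with 500 cells per well.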

Test [5] can be described thus: Quantitative High-Throughput drug screen in 47 multiple myeloma cell lines against the NCATS MIPE library collection: H1112_PLB cell viability assay (AID 1918967; further: nearly all actives have a fitted effect of over 30% in size; further: potency means the concentration at half of the fitted maximal effect). Put shortly: as §2
The nature of test [6]: Quantitative High-Throughput drug screen in 47 multiple myeloma cell lines against the NCATS MIPE library collection: KMS27_JCRB cell viability assay (AID 1918970). Further: nearly all actives have a fitted effect of over 30% in size. Further: potency means the concentration at half of the fitted maximal effect. Particulars: KMS27 myeloma cells, CellTiter-Glo ATP viability, 48 h; viability (% of DMSO): at 45.8 µM (top of the series). A digest of the protocol: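 ATP-based viability (CellTiter-Glo luminescence) is measured in cells treated 48 h with approved and investigational drugs at 37 °C. Controls are DMSO-only wells for full viability and media-only wells for none.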
Background: In ATP-based viability assays light output follows the ATP content of the culture.

Test [7] can be described thus: Quantitative High-Throughput drug screen in 47 multiple myeloma cell lines against the NCATS MIPE library collection: KMS20_JCRB cell viability assay (AID 1918973). Further: nearly all actives have a fitted effect of over 45% in size. Further: potency means the concentration at half of the fitted maximal effect. Put shortly:
as §2

Test [8] is described as follows: Quantitative High-Throughput drug screen in 47 multiple myeloma cell lines against the NCATS MIPE library collection: KMS26_JCRB cell viability assay (AID 1918975). Further: nearly all actives have a fitted effect of over 45% in size. Further: potency means the concentration at half of the fitted maximal effect. Put shortly: (§3)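 Approved and investigational drugs from MIPE 4.0 were added by pin tool to 500 cells per well. After 48 hours at 37C, ATP-based CellTiter-Glo luminescence indicated remaining viability.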

The nature of test [9]: Quantitative High-Throughput drug screen in 47 multiple myeloma cell lines against the NCATS MIPE library collection: MOLP8_DSMZ cell viability assay (AID 1918977). Further: nearly all actives have a fitted effect of over 45% in size. Further: potency means the concentration at half of the fitted maximal effect. A digest of the protocol: (§4)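 Inhibition of viability over 48 h was scored by ATP content (CellTiter-Glo) in 500-cell wells. Zero and full viability were defined by media-only and DMSO-only wells.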
Test [10] is described as follows: Quantitative High-Throughput drug screen in 47 multiple myeloma cell lines against the NCATS MIPE library collection: NCIH929_DSMZ cell viability assay (AID 1918978). Further: nearly all actives have a fitted effect of over 35% in size. Further: potency means the concentration at half of the fitted maximal effect. A digest of the protocol:
as §4

The nature of test [11]: Quantitative High-Throughput drug screen in 47 multiple myeloma cell lines against the NCATS MIPE library collection: OCIMY1_PLB cell viability assay (AID 1918979). Further: nearly all actives have a fitted effect of over 35% in size. Further: potency means the concentration at half of the fitted maximal effect. Put shortly: as §4
A short description of test [12]: Quantitative High-Throughput drug screen in 47 multiple myeloma cell lines against the NCATS MIPE library collection: INA6_PLB cell viability assay (AID 1918965; further: nearly all actives have a fitted effect of over 55% in size; further: potency means the concentration at half of the fitted maximal effect). A digest of the protocol:
(§5)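 Steps: seed 500 cells per well; pin-transfer MIPE 4.0 library; incubate 48 h at 37C, 5% CO2, humidified; add CellTiter-Glo, 5 min room temperature; read luminescence.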

The nature of test [13]: Quantitative High-Throughput drug screen in 47 multiple myeloma cell lines against the NCATS MIPE library collection: Karpas25_ECACC cell viability assay (AID 1918968; further: nearly all actives have a fitted effect of over 35% in size; further: potency means the concentration at half of the fitted maximal effect). A digest of the protocol: as §2
A short description of test [14]: Quantitative High-Throughput drug screen in 47 multiple myeloma cell lines against the NCATS MIPE library collection: KMS12BM_JCRB cell viability assay (AID 1918971). Further: nearly all actives have a fitted effect of over 35% in size. Further: potency means the concentration at half of the fitted maximal effect. A digest of the protocol:
as §3

The nature of test [15]: Quantitative High-Throughput drug screen in 47 multiple myeloma cell lines against the NCATS MIPE library collection: KMS12PE_JCRB cell viability assay (AID 1918972). Further: nearly all actives have a fitted effect of over 30% in size. Further: potency means the concentration at half of the fitted maximal effect. A digest of the protocol:
as §5

A short description of test [16]: Quantitative High-Throughput drug screen in 47 multiple myeloma cell lines against the NCATS MIPE library collection: JJN3_DSMZ cell viability assay (AID 1918966; further: potency means the concentration at half of the fitted maximal effect; nearly all actives have a fitted effect of over 50% in size). A digest of the protocol:
as §2

The nature of test [17]: Quantitative High-Throughput drug screen in 47 multiple myeloma cell lines against the NCATS MIPE library collection: MMM1_PLB cell viability assay (AID 1918976). Put shortly: as §4
Test [18] in a line: Quantitative High-Throughput drug screen in 47 multiple myeloma cell lines against the NCATS MIPE library collection: Karpas417_ECACC cell viability assay (AID 1918961). Particulars: Karpas417 myeloma viability, CellTiter-Glo ATP luminescence, 48 h; viability (% of DMSO): at 45.8 µM (top of the series). Put shortly: as §5
The nature of test [19]: Quantitative High-Throughput drug screen in 47 multiple myeloma cell lines against the NCATS MIPE library collection: KHM11_PLB cell viability assay (AID 1918962). Further: nearly all actives have a fitted effect of over 35% in size. Put shortly:
as §1

Regarding `CC(C)(C)[N+]([O-])=Cc1ccc(S(=O)(=O)O)cc1S(=O)(=O)O`, the Potency entry in [1], in test [2], in test [3], in test [4], in test [5] and in [6] was “inactive” in each case. The Potency entry in test [7], in test [8], in test [9], in test [10] and in [11] was “inactive” throughout.

As to `C[C@H](CCC(=O)O)[C@H]1CC[C@H]2[C@@H]3[C@H](O)C[C@@H]4C[C@H](O)CC[C@]4(C)[C@@H]3CC[C@]12C`, the Potency entry in test [1], in test [2], in [3], in [12], in test [5] and in [13] was “inactive” in each case. Further, the Potency entry in test [6], in test [14], in test [15], in [7], in [8] and in test [9] was “inactive” each time. For the same compound, the Potency result in [10] and in [11] was “inactive” in each case.

`N#CNC(=NCCCCCCOc1ccc(Cl)cc1)Nc1ccncc1`: the Potency is 1.9 nM (active) in [1]; 5.9 nM (active) in [2]; 29.6 nM (active) in test [4]; 10.5 nM (active) in [16]; 1 nM (active) in test [6]; 11.8 nM (active) in [14]. Besides, the Potency in [15] is 4.2 nM (active); in test [7] it was 8330 nM (active); in test [8], 7.4 nM (active); in [17], 18700 nM (active); in test [9] it was 23.5 nM (active); in test [11] it was 10.5 nM (active). In test [13], the Potency entry was “inactive”.

Regarding `Cc1ccc([N+](=O)[O-])cc1S(=O)(=O)N(C)N=Cc1cnc2ccc(Br)cn12`, the Potency was 26.4 nM (active) in [1]; 11.8 nM (active) in [2]; 1 nM (active) in test [4]; 10.5 nM (active) in [16]; 66.2 nM (active) in test [14]; 20.9 nM (active) in test [15]. Further, the Potency in [8] is 23.5 nM (active); in test [17] it was 83.3 nM (active); in test [9], 8.3 nM (active); in test [11] it was 52.6 nM (active).

`COC1=C(OC)C(=O)C(CC=C(C)CCC=C(C)CCC=C(C)CCC=C(C)CCC=C(C)CCC=C(C)CCC=C(C)CCC=C(C)CCC=C(C)CCC=C(C)C)=C(C)C1=O`: the Potency result in test [1], in test [18], in test [3], in test [12], in test [5] and in test [6] was “inactive” each time. The Potency result in [15], in test [8], in test [9] and in test [10] was “inactive” in each case.

On to `Oc1ccc([C@@H]2Oc3ccc(O)cc3[C@@H]3CCC[C@@H]32)cc1`, for which the Potency result in test [1], in test [2], in test [6] and in test [15] was “inactive” throughout. The Potency is 11800 nM (active) in test [5], 14800 nM (active) in test [13], 14800 nM (active) in test [14] and 18700 nM (active) in test [10].

On to `CC(C)(O)[C@H]1CC[C@@](C)([C@H]2[C@@H](O)C[C@@]3(C)[C@@H]4C[C@H](O[C@@H]5O[C@H](CO)[C@@H](O)[C@H](O)[C@@H]5O)[C@H]5C(C)(C)[C@@H](O[C@@H]6OC[C@@H](O)[C@H](O)[C@@H]6O)CC[C@@]56C[C@@]46CC[C@]23C)O1`, for which the Potency result in test [1], in test [19], in [3], in test [4], in test [12] and in [5] was “inactive” in each case. For the same compound, the Potency entry in test [7], in test [8], in test [9], in test [10] and in [11] was “inactive” in each case.

In the case of `COc1cc(C)c(C=CC(C)=CC=CC(C)=CC(=O)O)c(C)c1C`, the Potency in [1] is 7430 nM (active); in test [3], 166 nM (active); in test [12], 5260 nM (active). For the same compound, the Potency result in test [18], in test [4], in test [5], in [13], in test [8] and in [10] was “inactive” each time. Also, in [11], the Potency entry was “inactive”.
